The values that follow come from PMC12136788.

Changes are numbered by the printed parent chain. Whole data set: some 24,000 sequences, median “enrichment r” near 0.99, cut for the highest 2% near 3.7. This is one part of a sample in which the highest values are shown more often than they occur.

T1: UNK ZnF1-3 (human, UniProt Q9C0B0 31-174)
T1 sequence: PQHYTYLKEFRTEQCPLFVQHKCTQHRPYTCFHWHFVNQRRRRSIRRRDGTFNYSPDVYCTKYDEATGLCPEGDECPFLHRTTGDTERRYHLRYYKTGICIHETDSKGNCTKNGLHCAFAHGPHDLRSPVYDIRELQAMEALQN

B1: chr13:100200933:100200934:-_ENSMUSG00000052727_ENSMUST00000064762|mus_hu|FALSE|FALSE (ssRNA)
RNA: GGGAGUUCUACAGUCCGACGAUCAGAGGUGAGUGAGGCAUAUAAGGACAUAUCUCUGGGAGGAGCAACAUCGGAUAGAGUAUCUUCUUGGAGAGGAGAAGCGAUCUGAGAAGGGGUAUGAGCAGAAGAGGUGGACGGGGAGGCCAACAGAGGAUUGAGCAUCA
B2: chr14:21343058:21343059:-_ENSMUSG00000021816_ENSMUST00000161445|perfect_dup|FALSE|FALSE (ssRNA)
RNA: GGGAGUUCUACAGUCCGACGAUCUGUAGUUUGACUUUUUCUGUACAUUCUAUAGCCUGCAUCUUGAGCUUCAUGAGCUCUAAUAAUCGAUAACAAAUUAUUGUUUUGCAAAAAUUCACACACUGCUGGAUAGUUAUAAAAAUACAACAGAGGAUUGAGCAUCA
B3: chr2:216981417:216981418:+_ENSG00000079246_ENST00000392132|hu_hu|hu_hu_hu_mus_True|58_68 (ssRNA)
RNA: GGGAGUUCUACAGUCCGACGAUCCUGAUACUGGUCCUUGCCAGCAAGGGCAUUAUCAGUGCCAUCUGUACCAAACAGGACUAAAGCAAUCUCAUCUUUGCUCUCCGAAAAUACCUGUCGUUGGACAAACAUAGUCAUCACUUUCAACAGAGGAUUGAGCAUCA
B4: chr6:40197388:40197389:+_ENSMUSG00000057716_ENSMUST00000061740|mus_mus|mus_mus_mus_hu_False|68_108 (ssRNA)
RNA: GGGAGUUCUACAGUCCGACGAUCGAGUUGUCAGUUUGGAUUUAUUCCACCUCUGUUUGGGUGCUAGUAAGAUAGAUUGUUAUUUUGGGAUUCAUGGCCUUGAAUAUCAAGAGGGAAAGGAAGAGGAUGGAAAGAGUCAAGAGUCAACAGAGGAUUGAGCAUCA
B5: 33360611_33360731_3434_3pUTR_ENSMUSG00000024378_ENSMUST00000025236|mouse|control|control (ssRNA)
RNA: GGGAGUUCUACAGUCCGACGAUCCUAUGGACUGCUAUAAGCCCUUCCCCCAGCCCCAGGUACUUUUGCAAGAGCAGAGAACGCUCUUUCACUACCAUCACCUCCCAGCCUCUGCUGGGAUACUCUGAGUUACACGUAUGGCUUCAACAGAGGAUUGAGCAUCA
B6: chr7:7679991:7679992:-_ENSG00000106399_ENST00000396682|hu_hu|hu_hu_hu_mus_False|8_8 (ssRNA)
RNA: GGGAGUUCUACAGUCCGACGAUCUGGGAUGAAUCUUUUCCAGCUUCCCCACGAAGCACACGGGCCGGUCGAUAUACUGUGGUAACAUGCUGGCGUUGACGCGCGCUUUGGGGAGCUGCAUUAUGUCCACCAUGAUUCUGCCGCCAACAGAGGAUUGAGCAUCA
B7: 142153747_142154939_927_CDS_ENSG00000109445_ENST00000262990|human|control|control (ssRNA)
RNA: GGGAGUUCUACAGUCCGACGAUCAUAAGCAUCAUACCCAGAAGCUCCAUCUCCCUCUUCACCUCCAGUCUGCCUGCCAAAUUUCAGGGAGCGUGUUGACAUGCUAAGGUCCUUAGUCUCCUGAGUUUCAUGCCCACAUUUAGGCAACAGAGGAUUGAGCAUCA
B8: chr2:232320318:232320319:-_ENSG00000115053_ENST00000322723|hu_hu|hu_hu_hu_mus_True|28_78 (ssRNA)
RNA: GGGAGUUCUACAGUCCGACGAUCACUAUUAAAGUCUACAAAACCAAACCCUUUGGAGGACCCAGUUUCCCGAUCAGUGACUAUUCUUGCACGAACAGAGCCCUCAAAUGACUCCUUUAAGGUCUCUUCAGUGGUAUCCUCAGACAACAGAGGAUUGAGCAUCA
B9: chr13:100518589:100518590:+_ENSG00000125246_ENST00000339105|hu_hu|FALSE|FALSE (ssRNA)
RNA: GGGAGUUCUACAGUCCGACGAUCUUCUCGUGACUGUCUAAGCAGCCCAGCUCCAUCUCGAAAGUCAAUGUACACCAGAUCUAUGGCUUGGAGACCAAAGGCUUUCGCUAUGACAACAAUCUUUUGCCGGGCGUAGAGAAUAUCCAACAGAGGAUUGAGCAUCA
B10: chr17:60770872:60770873:+_ENSG00000011028_ENST00000303375|hu_hu|hu_hu_hu_mus_True|58_88 (ssRNA)
RNA: GGGAGUUCUACAGUCCGACGAUCUCUUUAAAAAAAAAAAAAAAAAGUUUAAAAACAAUAGCACAUUUCGAGAAUCAUCAACUACAGUAGAGGGUCCGCUUUGAGUUUUUGUUCACAUCGUCCUGCACUGGGACACGGGGACUGCAACAGAGGAUUGAGCAUCA
B11: chr17:60770872:60770873:+_ENSG00000011028_ENST00000303375|hu_hu|hu_hu_hu_mus_True|1_58 (ssRNA)
RNA: GGGAGUUCUACAGUCCGACGAUCUCUUUAAAAAAAAAAAAAAAAAGACAAACAAUAAUAGCACAUUUCGAGAAUCAUCAACUACAGUAGAGGGUCCGCUUUGAGUUUUUGUUCACAUCGUCCUGCACUGGGACACGACCAGGACAACAGAGGAUUGAGCAUCA
B12: chr17:60770872:60770873:+_ENSG00000011028_ENST00000303375|hu_hu|hu_hu_hu_mus_True|58_58 (ssRNA)
RNA: B10 RNA with U47A, U48C, U49A, A52C, C55U
B13: chr22:38882006:38882007:-_ENSG00000100201_ENST00000396821|hu_hu|FALSE|FALSE (ssRNA)
RNA: GGGAGUUCUACAGUCCGACGAUCAGGAGGAGGAGGGGGAGGAGGAGGAGGGUAUUGGUAGGCAGUCUGCCCCAUGUAACCUAUCAUAUUGGUAGCUCCCGGAGGCUGUGCAAACUGUUGUGACAUCAGUGGCUGUGGCUGCUGCAACAGAGGAUUGAGCAUCA
B14: chr10:28872372:28872373:+_ENSG00000095787_ENST00000354911|hu_mus|FALSE|FALSE (ssRNA)
RNA: GGGAGUUCUACAGUCCGACGAUCUGCAUCUGAAGUUUUGCUUGGAUUAUUGCUUGGAUUAGAAGAAUGUGAAUUUGAACUAUGAAGUGCACUGUGGUUGUGUGAGUUUUCUUGUGGAGAGUAACUGGUCCCACCGUCCCUUUCCAACAGAGGAUUGAGCAUCA
B15: chr19:8913615:8913616:-_ENSMUSG00000071658_ENSMUST00000096259|mus_hu|mus_mus_mus_hu_False|18_108 (ssRNA)
RNA: GGGAGUUCUACAGUCCGACGAUCAGGGGGGCACCAACUUCUGCCUGAAAUGGGUGCCCCACCCAGUAGGGAGUUGCAGCUGAAAGUAUCUGAUGCAGAAGCAGUGACUAUACGAAAGGUCACUAGAGGGGAGGGCCAGGCCAGCAACAGAGGAUUGAGCAUCA
B16: 49433355_49433581_8031_CDS_ENSG00000167548_ENST00000301067|human|control|control (ssRNA)
RNA: GGGAGUUCUACAGUCCGACGAUCGCGCUGGAUCUGCUGCCGAAUCAGCAGCUCUCGUAGUCGCUGGCGCUGCCGUUGCUUCUCCAGCUCUGUUUGGCUAAGGCCGGACAUGCCUGGGUCCUGGGUACCUGGGAGUUCAGCUGUCAACAGAGGAUUGAGCAUCA
B17: chr15:11317090:11317091:-_ENSMUSG00000022241_ENSMUST00000022849|mus_mus|FALSE|FALSE (ssRNA)
RNA: GGGAGUUCUACAGUCCGACGAUCUUCUGUGAGGAUGGCAAUCAUUCUUUCCACCGACCCCAGGAUGGCUCUGUGAACAAUCACUGGCCUUUUCUUAUCAUCGCCAUCGUGGCUGACGUAAGUAAGGUUAAACCUGAUGGGCAACAACAGAGGAUUGAGCAUCA
B18: chr19:60011576:60011577:-_ENSMUSG00000040022_ENSMUST00000171986|mus_hu|FALSE|FALSE (ssRNA)
RNA: GGGAGUUCUACAGUCCGACGAUCUUUUGCUGUAAAUGGAUUGGUUGACUCAUAAUCAAAAUAGUCCUGGCGAUUUUCACUAAAUGCAUUAGGUGAUUUCAAGUCACAAGGGCUAUCAGAUCCCCCAUUGUUAAGUUUAUCAGACAACAGAGGAUUGAGCAUCA
B19: chr7:66561770:66561771:+_ENSMUSG00000025326_ENSMUST00000107537|mus_mus|motif|central (ssRNA)
RNA: GGGAGUUCUACAGUCCGACGAUCUUAGCAUUACAGUAAAUAAGAGCUCUGUCUCAACUACUACAAGAAAGAAAAUAAUCCGGAGACAUCCUUUUCCCCUUCCAAUGAUUUGAAAGCUACCAUUAUCCCCUGCCAAUUAAAAUCCAACAGAGGAUUGAGCAUCA
B20: 133533018_133533138_1595_3pUTR_ENSG00000113575_ENST00000481195|human|control|control (ssRNA)
RNA: GGGAGUUCUACAGUCCGACGAUCUAGAAGGGAGGCCUUGGUAAUUAUUUUUAAAAAUGUUCAUUAAGCUCCAAUGAUUGUUUGCUGCUAUCCUUAUCUACAGUCAUGCUGAGUAAAGCUAUAGCUAAAUGGAAGUUAAAUUGUCAACAGAGGAUUGAGCAUCA
B21: chr4:87735950:87735951:+_ENSG00000163629_ENST00000511467|hu_hu|motif|central (ssRNA)
RNA: GGGAGUUCUACAGUCCGACGAUCCUCACCAUGUCCUUGUAACAAUGUCUGCUAUCAUCAAAUGCUGCCUUUAAUCAUCCCGGAGAUCUGCAUUGUUUGGUUAGUGUUAAAAUUUUGUAAAUAAUUAUCAUAGGUUAAAGUAGCCAACAGAGGAUUGAGCAUCA
B22: chr4:87735950:87735951:+_ENSG00000163629_ENST00000511467|hu_hu|FALSE|FALSE (ssRNA)
RNA: B21 RNA with G81U, G82A
B23: chr20:57609950:57609951:-_ENSG00000101166_ENST00000355937|hu_mus|FALSE|FALSE (ssRNA)
RNA: GGGAGUUCUACAGUCCGACGAUCGAUCUUUUGUUUAGAUCAAAAGUCACAGCCUUACCCCACCUCAUUAAAAAAAAAGAUCUACCUAAAAUAAUUGUGUCUUUUAAAUAACAAAUAAUAUGAUGCCAGCUUGAGAGUCCUGGACAACAGAGGAUUGAGCAUCA

The target of the experiment is T1, UNK ZnF1-3. The experiment in a line: nsRBNS (natural sequence RNA bind-n-seq); RBNS binding buffer (assumed for nsRBNS): 25 mM Tris pH 7.5, 150 mM KCl, 3 mM MgCl2, 0.01% Triton X-100, 500 ug/ml BSA, 20 U/ml SUPERase-In, 4 C; UNK is unkempt and MSI1 is Musashi-1; names of the RNAs are library labels; protein concentration not given here; high values mean tight binding.
B1 yielded a binding signal of 3.67 enrichment R.

B2 had a binding signal of 1.03 enrichment R.

B3 displayed a binding signal of 0.678 enrichment R.

As to B4, the binding signal came to 2.09 enrichment R.

B5 yielded a binding signal of 0.77 enrichment R.

Regarding B6, the binding signal was 0.487 enrichment R.

B7 yielded a binding signal of 1.39 enrichment R.

With B8, the binding signal was found to be 0.596 enrichment R.

Molecule B9 had a binding signal of 0.61 enrichment R.

B10: the binding signal came out at 4.59 enrichment R.

Molecule B11 had a binding signal of 3.08 enrichment R.

Turning to B12, the binding signal turned out to be 4.08 enrichment R.

Molecule B13 returned a binding signal of 1.56 enrichment R.

In the case of B14, the binding signal was 1.04 enrichment R.

B15 came in with a binding signal of 0.986 enrichment R.

B16 had a binding signal of 0.484 enrichment R.

Molecule B17 displayed a binding signal of 1.43 enrichment R.

For B18, the binding signal came out at 0.505 enrichment R.

In turn, B19 returned a binding signal of 1.63 enrichment R.

In the case of B20, the binding signal came to 1.37 enrichment R.

On to B21, for which the binding signal turned out to be 5.3 enrichment R.

Turning to B22, the binding signal came to 3.93 enrichment R.

As to B23, the binding signal worked out at 2.8 enrichment R.
